Assay results: the supplement of paper PMC11732987, “Enantioselective OTUD7B fragment discovery through chemoproteomics screening and high-throughput optimisation” (Communications Chemistry, 2025)

Assays:
Assay in all cases: log2 ratio of Biotin-Ahx-Ub-VS probe labelling (fragment/DMSO); higher = less target engagement (more negative = stronger competition), active = hit call of the paper (q ≤ 0.05, log2 ratio ≤ -1)
Conditions in all cases: compound concentration: 200 uM; treatment time: 3 h
USP34 = USP34 (UniProt Q70CQ2)
Outline: (§1)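 Global-median-normalised Spectronaut label-free quantities were compared by unpaired t-test, and values are average log2 ratios of fragment over vehicle. Only proteins with ≥2 unique peptides were used. HEK293T lysate (495 µg per sample) was treated in triplicate with fragment at 200 µM or vehicle for 3 h and then with Biotin-Ahx-Ub-VS at 0.5 µM final for 1 h. Labelled DUBs were then NeutrAvidin-enriched, digested with LysC and trypsin, and run by diaPASEF LC-MS/MS.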

USP36 = biological target: T1, USP36 (UniProt Q9P275)
T1 sequence (whole entry): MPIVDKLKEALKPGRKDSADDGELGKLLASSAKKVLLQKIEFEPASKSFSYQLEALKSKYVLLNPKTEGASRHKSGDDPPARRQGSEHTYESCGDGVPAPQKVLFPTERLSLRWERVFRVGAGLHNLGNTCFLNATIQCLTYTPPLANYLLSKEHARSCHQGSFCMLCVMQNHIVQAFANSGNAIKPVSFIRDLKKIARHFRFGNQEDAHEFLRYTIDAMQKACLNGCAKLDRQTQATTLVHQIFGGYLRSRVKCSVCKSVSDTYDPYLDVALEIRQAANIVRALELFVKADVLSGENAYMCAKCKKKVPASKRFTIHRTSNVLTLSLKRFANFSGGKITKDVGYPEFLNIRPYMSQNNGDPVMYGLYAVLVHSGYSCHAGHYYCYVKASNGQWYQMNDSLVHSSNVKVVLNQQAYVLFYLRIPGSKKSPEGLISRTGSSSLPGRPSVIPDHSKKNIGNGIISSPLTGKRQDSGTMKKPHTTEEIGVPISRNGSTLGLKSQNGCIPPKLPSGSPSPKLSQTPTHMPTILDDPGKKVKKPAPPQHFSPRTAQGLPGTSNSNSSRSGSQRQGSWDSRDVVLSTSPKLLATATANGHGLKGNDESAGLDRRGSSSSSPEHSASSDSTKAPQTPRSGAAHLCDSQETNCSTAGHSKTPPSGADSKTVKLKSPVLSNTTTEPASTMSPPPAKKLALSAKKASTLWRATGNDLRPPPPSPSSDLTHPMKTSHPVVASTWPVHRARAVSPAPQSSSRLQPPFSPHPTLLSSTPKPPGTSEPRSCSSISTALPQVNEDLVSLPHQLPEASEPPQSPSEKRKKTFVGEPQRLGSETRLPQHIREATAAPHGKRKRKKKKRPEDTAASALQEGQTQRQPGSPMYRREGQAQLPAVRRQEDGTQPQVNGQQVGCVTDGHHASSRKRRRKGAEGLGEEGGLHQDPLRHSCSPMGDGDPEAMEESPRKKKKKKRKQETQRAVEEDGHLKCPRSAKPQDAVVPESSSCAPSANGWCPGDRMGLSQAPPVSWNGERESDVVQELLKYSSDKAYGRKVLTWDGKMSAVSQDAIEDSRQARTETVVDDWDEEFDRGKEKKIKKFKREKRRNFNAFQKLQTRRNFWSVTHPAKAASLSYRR
Outline: as §1

USP38 = biological target: T2, USP38 (UniProt Q8NB14)
T2 sequence (whole entry): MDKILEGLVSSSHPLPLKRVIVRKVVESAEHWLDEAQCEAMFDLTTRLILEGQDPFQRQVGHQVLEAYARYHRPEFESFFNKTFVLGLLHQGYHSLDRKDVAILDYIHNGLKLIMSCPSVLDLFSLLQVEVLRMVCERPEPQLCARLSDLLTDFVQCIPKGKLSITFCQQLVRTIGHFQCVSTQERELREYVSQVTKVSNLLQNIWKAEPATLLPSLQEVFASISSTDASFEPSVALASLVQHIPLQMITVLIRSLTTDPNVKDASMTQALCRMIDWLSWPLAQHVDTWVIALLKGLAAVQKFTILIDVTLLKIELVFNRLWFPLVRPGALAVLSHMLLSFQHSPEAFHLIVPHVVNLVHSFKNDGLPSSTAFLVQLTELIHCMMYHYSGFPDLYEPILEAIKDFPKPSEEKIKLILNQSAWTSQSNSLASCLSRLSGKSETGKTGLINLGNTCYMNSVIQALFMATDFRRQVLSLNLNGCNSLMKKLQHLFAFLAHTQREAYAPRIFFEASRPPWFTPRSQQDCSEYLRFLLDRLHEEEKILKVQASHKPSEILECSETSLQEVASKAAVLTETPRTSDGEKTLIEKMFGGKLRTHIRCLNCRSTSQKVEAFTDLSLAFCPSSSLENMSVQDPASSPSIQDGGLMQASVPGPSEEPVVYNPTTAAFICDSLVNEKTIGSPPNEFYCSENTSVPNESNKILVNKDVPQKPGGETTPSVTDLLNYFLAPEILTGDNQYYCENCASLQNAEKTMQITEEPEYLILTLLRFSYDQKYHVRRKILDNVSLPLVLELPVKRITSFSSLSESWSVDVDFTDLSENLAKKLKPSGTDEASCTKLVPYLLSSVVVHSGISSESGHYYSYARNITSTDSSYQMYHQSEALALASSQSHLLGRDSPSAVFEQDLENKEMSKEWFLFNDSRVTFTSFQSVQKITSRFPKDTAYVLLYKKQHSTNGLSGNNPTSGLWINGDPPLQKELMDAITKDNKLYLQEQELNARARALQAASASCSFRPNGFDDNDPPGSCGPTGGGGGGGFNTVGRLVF
Outline: as §1

USP39 = biological target: T3, USP39 (UniProt Q53GS9)
T3 sequence (whole entry): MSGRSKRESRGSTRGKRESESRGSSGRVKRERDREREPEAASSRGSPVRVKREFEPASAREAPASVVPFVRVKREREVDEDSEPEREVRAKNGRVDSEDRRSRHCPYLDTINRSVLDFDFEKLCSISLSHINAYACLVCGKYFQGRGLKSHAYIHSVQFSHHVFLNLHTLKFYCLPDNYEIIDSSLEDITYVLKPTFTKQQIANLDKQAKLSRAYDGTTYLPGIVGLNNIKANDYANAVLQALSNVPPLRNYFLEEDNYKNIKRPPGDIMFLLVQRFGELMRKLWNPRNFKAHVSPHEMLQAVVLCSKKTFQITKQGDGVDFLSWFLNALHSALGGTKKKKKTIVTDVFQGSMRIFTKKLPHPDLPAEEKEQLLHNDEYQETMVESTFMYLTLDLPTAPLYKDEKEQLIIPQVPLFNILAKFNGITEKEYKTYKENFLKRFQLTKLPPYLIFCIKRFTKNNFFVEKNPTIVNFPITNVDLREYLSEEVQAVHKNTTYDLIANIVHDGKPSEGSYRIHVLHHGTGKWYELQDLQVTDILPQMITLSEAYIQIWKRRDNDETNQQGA
Outline: as §1

USP4 = biological target: T4, USP4 (UniProt Q13107)
T4 sequence (whole entry): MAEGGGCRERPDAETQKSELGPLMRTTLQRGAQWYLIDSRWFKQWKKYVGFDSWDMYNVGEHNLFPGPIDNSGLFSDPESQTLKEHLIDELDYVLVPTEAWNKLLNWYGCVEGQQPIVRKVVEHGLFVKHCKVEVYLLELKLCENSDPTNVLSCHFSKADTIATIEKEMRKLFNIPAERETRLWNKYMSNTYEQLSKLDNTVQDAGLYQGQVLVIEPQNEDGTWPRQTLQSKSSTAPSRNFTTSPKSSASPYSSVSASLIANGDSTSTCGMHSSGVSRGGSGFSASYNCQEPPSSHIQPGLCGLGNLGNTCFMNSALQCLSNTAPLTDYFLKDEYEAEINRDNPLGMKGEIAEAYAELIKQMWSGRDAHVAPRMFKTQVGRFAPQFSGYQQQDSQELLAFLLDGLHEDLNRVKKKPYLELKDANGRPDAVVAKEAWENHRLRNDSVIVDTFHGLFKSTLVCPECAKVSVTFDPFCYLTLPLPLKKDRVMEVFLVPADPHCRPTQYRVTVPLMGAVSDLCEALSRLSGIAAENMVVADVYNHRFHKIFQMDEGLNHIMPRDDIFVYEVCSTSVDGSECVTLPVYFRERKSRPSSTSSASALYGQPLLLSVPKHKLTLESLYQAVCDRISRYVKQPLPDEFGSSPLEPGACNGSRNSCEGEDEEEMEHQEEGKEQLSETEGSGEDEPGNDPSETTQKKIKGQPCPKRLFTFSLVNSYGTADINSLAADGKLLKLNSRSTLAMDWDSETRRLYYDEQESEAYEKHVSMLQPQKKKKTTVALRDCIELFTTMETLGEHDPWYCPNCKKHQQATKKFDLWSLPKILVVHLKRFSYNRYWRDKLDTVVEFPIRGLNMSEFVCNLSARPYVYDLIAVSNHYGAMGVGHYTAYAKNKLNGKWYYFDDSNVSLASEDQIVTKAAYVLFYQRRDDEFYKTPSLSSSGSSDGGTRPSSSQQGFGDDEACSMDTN
Outline: as §1

Measured: log2 ratio of Biotin-Ahx-Ub-VS probe labelling

Chain of USP34 (Q70CQ2 whole entry, the tested form may be a part): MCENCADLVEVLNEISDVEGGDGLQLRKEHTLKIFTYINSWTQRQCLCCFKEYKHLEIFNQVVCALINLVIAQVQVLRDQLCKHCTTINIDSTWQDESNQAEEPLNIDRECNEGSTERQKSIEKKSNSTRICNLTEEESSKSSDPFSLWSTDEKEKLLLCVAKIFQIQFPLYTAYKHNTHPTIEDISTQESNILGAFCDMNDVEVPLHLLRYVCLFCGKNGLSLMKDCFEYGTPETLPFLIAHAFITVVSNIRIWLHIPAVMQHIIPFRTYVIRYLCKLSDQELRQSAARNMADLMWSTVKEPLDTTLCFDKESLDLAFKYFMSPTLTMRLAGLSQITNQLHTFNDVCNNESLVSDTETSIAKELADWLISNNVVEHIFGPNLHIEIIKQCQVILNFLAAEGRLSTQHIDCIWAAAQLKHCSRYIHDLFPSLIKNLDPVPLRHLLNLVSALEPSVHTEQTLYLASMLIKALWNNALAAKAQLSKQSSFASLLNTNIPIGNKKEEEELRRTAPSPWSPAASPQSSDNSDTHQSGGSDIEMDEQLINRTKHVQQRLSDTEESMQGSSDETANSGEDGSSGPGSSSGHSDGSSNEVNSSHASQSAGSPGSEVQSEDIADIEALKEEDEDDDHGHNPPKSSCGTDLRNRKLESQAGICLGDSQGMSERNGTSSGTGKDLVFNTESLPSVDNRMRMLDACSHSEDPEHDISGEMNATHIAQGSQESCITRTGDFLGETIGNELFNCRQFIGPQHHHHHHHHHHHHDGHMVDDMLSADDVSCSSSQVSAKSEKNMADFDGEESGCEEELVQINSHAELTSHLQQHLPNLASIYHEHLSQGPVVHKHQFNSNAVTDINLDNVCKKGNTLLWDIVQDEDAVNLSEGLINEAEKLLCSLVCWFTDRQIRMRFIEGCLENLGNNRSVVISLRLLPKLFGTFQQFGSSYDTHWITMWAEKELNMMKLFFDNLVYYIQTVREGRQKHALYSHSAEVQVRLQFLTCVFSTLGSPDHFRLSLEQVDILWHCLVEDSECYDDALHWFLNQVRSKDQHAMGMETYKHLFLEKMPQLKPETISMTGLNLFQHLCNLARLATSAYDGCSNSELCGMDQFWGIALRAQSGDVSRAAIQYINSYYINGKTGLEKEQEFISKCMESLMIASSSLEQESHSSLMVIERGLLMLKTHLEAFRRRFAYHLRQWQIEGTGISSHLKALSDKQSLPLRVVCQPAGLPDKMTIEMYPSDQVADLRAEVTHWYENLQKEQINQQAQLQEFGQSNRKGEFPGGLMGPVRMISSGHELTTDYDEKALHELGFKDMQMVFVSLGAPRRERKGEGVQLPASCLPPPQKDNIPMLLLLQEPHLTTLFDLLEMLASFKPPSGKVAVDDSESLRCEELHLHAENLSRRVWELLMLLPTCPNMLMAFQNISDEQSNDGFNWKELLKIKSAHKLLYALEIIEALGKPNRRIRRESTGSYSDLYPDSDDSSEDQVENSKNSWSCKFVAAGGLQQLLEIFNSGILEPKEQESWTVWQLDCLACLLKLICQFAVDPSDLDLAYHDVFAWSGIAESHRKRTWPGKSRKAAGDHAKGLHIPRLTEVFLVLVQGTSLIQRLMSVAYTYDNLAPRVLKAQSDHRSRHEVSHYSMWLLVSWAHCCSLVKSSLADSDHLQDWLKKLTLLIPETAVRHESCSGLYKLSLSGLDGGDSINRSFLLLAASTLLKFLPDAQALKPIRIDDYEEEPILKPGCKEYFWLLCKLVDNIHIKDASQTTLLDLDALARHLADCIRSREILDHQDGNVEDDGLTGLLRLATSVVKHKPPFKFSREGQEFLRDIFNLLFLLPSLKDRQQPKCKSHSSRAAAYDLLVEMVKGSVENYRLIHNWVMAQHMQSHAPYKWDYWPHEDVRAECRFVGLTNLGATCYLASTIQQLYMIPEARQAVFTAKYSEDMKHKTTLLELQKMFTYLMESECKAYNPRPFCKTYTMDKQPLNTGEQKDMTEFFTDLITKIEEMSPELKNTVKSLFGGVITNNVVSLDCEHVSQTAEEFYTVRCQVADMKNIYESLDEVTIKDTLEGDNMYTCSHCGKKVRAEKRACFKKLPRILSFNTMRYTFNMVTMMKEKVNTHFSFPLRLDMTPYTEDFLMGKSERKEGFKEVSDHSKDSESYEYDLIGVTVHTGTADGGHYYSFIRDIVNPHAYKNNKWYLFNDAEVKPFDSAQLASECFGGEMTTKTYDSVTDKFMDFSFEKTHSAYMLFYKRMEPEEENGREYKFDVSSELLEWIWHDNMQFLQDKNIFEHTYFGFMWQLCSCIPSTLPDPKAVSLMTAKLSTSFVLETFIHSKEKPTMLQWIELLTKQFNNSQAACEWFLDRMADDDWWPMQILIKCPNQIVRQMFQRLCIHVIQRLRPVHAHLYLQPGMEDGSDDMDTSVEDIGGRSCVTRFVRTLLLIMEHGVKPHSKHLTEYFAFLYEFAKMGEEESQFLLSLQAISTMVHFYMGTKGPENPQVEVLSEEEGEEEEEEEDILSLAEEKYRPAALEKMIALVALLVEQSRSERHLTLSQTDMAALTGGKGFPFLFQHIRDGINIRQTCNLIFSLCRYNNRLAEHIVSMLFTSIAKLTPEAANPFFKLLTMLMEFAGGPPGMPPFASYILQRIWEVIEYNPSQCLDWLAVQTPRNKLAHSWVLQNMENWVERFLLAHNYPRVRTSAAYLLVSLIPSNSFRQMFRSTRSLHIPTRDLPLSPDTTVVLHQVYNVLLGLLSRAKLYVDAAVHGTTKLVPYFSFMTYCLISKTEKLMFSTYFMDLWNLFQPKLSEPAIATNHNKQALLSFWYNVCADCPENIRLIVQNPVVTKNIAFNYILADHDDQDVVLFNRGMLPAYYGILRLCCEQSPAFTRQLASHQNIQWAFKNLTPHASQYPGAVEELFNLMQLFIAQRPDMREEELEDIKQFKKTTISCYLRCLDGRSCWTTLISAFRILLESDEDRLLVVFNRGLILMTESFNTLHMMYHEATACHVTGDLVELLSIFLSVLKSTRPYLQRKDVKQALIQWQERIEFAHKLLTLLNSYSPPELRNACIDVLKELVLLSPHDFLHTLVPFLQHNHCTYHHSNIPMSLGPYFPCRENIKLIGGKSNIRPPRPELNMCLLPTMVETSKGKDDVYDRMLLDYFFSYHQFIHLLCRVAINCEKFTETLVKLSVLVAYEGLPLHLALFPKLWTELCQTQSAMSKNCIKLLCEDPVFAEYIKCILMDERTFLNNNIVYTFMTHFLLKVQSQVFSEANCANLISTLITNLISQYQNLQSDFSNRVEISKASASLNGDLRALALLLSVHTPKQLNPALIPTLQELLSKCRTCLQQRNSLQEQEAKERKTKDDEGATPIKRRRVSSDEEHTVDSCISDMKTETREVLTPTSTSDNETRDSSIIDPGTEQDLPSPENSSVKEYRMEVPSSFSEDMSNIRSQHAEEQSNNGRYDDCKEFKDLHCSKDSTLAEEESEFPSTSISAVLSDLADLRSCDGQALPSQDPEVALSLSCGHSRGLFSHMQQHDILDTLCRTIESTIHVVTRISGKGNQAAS

O=C(CCl)N1CCCC1c1ccsc1 (stereo not given)
inactive: USP34 -0.191 | USP36 -0.111 | USP38 -0.0937 | USP39 -0.0825 | USP4 -0.821
